Assay [1] in a line: qHTS assay for small molecule agonists of the p53 signaling pathway (AID 651631; calls by dose curve; further: nearly all actives have a fitted effect of over 15% in size; further: potency means the concentration at half of the fitted maximal effect). The method in brief: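 HCT-116 p53RE-bla reporter line, 16 h compound treatment at 37 °C, then fluorescence after 2 h with B/G FRET substrate.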
On the technique in general: In qHTS, concentration-response curves come from the screen itself.

A short description of assay [2]: qHTS assay for small molecules that induce genotoxicity in human embryonic kidney cells expressing luciferase-tagged ATAD5 (AID 651632). Further: nearly all actives have a fitted effect of over 15% in size. In short, it runs like this: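 ATAD5-luc HEK293T, 2,000 cells/well; cpd or DMSO pin-transferred; 16 hr, 37C/5% CO2; Amplite 30 min RT; luminescence.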
The nature of assay [3]: qHTS assay for small molecule agonists of the p53 signaling pathway - cell viability (AID 651633; calls by dose curve; further: nearly all actives have a fitted effect of over 30% in size; further: potency means the concentration at half of the fitted maximal effect). In short, it runs like this: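 p53RE-bla cells, seeded at 4,000 per well and rested 5 h at 37 C/5% CO2, received compounds in DMSO for 16 h at 37 C. CellTiter-Glo was then added, and luminescence was read after 30 min at room temperature to gauge cytotoxicity.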
Assay [4] can be described thus: qHTS assay for small molecules that induce genotoxicity in human embryonic kidney cells expressing luciferase-tagged ATAD5 - cell viability (AID 651634; calls by dose curve; further: nearly all actives have a fitted effect of over 25% in size; further: potency means the concentration at half of the fitted maximal effect). The method in brief: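 Fluorescence from CellTiter-Fluor, reporting protease activity within live cells, served as the viability read-out. HEK293T cells carrying luciferase-tagged ATAD5 had been treated with compound for 15.5 hr at 37C.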

Assay [5] in a line: qHTS assay for small molecule disruptors of the mitochondrial membrane potential - cell viability (AID 720634; calls by dose curve;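 further: human HepG2 liver cancer cells; series mostly up to about 83 µM; nearly all actives have a fitted effect of over 20% in size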). In short, it runs like this:
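Cells: HepG2, 2,000/well, attached overnight. Compound 1 hr, 37 C/5% CO2. +m-MPI dye, +CellTiter-Glo 30 min RT. Readout: luminescence (ATP).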

A short description of assay [6]: qHTS assay for small molecule disruptors of the mitochondrial membrane potential (AID 720635). Further: potency means the concentration at half of the fitted maximal effect. The method in brief: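 HepG2 cells (2,000/well) attached overnight at 37C, then took compound for 1 hr at 37C, 5% CO2. Mito-MPS dye was added for 30 min; fluorescence was read at 490/535 nm (monomers) and 540/590 nm (aggregates).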
Assay [7] in a line: qHTS assay to test for compound auto fluorescence at 590 nm (red) in HepG2 cells (AID 720674). In short, it runs like this:
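Compound auto-fluorescence is scored relative to Rose Bengal sodium, measured at 540/590 nm in live HepG2 cultures after 1 hr compound contact (37 C, 5% CO2).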

Assay [8] in a line: qHTS assay to test for compound auto fluorescence at 535 nm (green) in HepG2 cells (AID 720675).
Assay [9] is described as follows: qHTS assay to test for compound auto fluorescence at 460 nm (blue) in HEK293 cells (AID 720678). The method in brief: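 Blue read-out at excitation 405 nm and emission 460 nm follows overnight compound exposure of HEK293 cells at 37C in 5% CO2. Activity is given as auto fluorescence equivalency to triamterene.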
The nature of assay [10]: qHTS assay to test for compound auto fluorescence at 590 nm (red) in HEK293 cells (AID 720679). The method in brief:
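Red channel, Ex/Em 540/590nm; signal expressed as equivalency to Rose Bengal sodium. HEK293, 2,000 cells/well, 10% dialyzed FBS; 23 nL compound pinned after 4-5 hr attachment; overnight 37C/5% CO2 before reading.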

Assay [11] is described as follows: qHTS assay to test for compound auto fluorescence at 535 nm (green) in HEK293 cells (AID 720680).
Assay [12] in a line: qHTS assay to test for compound auto fluorescence at 460 nm (blue) in HEK293 cell free culture (AID 720681). In short, it runs like this:
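Test compounds were pinned into cell-free culture medium (DMEM with 10% FBS) and fluorescence was read directly at Ex/Em 405/460 nm. Signals were expressed as fluorescence equivalents of triamterene, with DMSO vehicle as control.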

Assay [13] is described as follows: qHTS assay to test for compound auto fluorescence at 535 nm (green) in HEK293 cell free culture (AID 720682). The method in brief: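 Steps: dispense DMEM/10% FBS into empty wells; pin in compound or DMSO; measure fluorescence at 485/535 nm. Values are fluorescein equivalents.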
Assay [14] is described as follows: qHTS assay to test for compound auto fluorescence at 590 nm (red) in HEK293 cell free culture (AID 720683). In short, it runs like this:
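Tox21 10K library compounds were pinned into cell-free DMEM with 10% FBS and fluorescence was read at excitation 540 nm. Activity is expressed as Rose Bengal sodium equivalency.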

Assay [15] can be described thus: qHTS assay to test for compound auto fluorescence at 590 nm (red) in HepG2 cell free culture (AID 720684). The method in brief: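 Measured in medium alone (MEM containing 10% FBS) following pintool addition of compound; emission at 590 nm with 540 nm excitation, referenced to Rose Bengal sodium.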
Assay [16] can be described thus: qHTS assay to test for compound auto fluorescence at 460 nm (blue) in HepG2 cell free culture (AID 720685). In short, it runs like this:
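Compound (23 nL) or DMSO pinned into cell-free MEM with 10% FBS; blue fluorescence read at 405/460 nm excitation/emission, expressed as auto-fluorescence equivalency to triamterene.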

A short description of assay [17]: qHTS assay to test for compound auto fluorescence at 535 nm (green) in HepG2 cell free culture (AID 720686).
Assay [18] in a line: qHTS assay to test for compound auto fluorescence at 460 nm (blue) in HepG2 cells (AID 720687). In short, it runs like this:
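Cells (2,000/well in MEM with 10% FBS) attached overnight at 37 C, then were exposed to compound or DMSO for 1 hr at 37 C, 5% CO2. Fluorescence read at Ex/Em 405/460 nm, expressed as triamterene-equivalent signal.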

In assay [19] the target is Glucocorticoid receptor (Homo sapiens) (UniProt P04150). Nature of the assay: qHTS assay to identify small molecule agonists of the glucocorticoid receptor (GR) signaling pathway (AID 720691; active means well fitted activation curve with a large enough effect in the signal ratio in the repeat runs, not every such curve was filed as active; the % refers to the signal ratio). In short, it runs like this:
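Fluorescence intensity from LiveBLAzer B/G FRET substrate (2 h, room temperature) reports beta-lactamase expression driven by the glucocorticoid response element in GR-bla HeLa cells after 18 h compound exposure at 37 C.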

Assay [20] has the same target. Nature of the assay: qHTS assay to identify small molecule antagonists of the glucocorticoid receptor (GR) signaling pathway (AID 720692; active means well fitted inhibition curve with a large enough effect in the signal ratio in the repeat runs, not every such curve was filed as active; the % refers to the signal ratio; further: potency means the concentration at half of the fitted maximal effect). In short, it runs like this: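 HeLa GR-bla cells; cmpd + dex 5 nM final, 18 h 37 C; LiveBLAzer B/G FRET substrate 2 h RT; fluorescence intensity read. Antagonist mode, qHTS.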

Consider 13 compounds from PubChem BioAssay (Tox21).

Several values for one entry are separate records, joined by “and”; a condition that tells them apart may be missing. Equal values may be shown once. Inconclusive results are not listed. Where a structure was tested more than once in an assay, its records may differ in their call. Activity calls are given as the source filed them. Unless noted, the call rests on the fitted dose curve; in most records, active means well fitted curve in the direction sought with a large enough effect in the repeat runs; inconclusive means weak or mixed curves; inactive means no such curve, though single readings can be large; an effect the other way counts as inactive or inconclusive.

Chain of Glucocorticoid receptor (Homo sapiens) (P04150 whole entry, looked up): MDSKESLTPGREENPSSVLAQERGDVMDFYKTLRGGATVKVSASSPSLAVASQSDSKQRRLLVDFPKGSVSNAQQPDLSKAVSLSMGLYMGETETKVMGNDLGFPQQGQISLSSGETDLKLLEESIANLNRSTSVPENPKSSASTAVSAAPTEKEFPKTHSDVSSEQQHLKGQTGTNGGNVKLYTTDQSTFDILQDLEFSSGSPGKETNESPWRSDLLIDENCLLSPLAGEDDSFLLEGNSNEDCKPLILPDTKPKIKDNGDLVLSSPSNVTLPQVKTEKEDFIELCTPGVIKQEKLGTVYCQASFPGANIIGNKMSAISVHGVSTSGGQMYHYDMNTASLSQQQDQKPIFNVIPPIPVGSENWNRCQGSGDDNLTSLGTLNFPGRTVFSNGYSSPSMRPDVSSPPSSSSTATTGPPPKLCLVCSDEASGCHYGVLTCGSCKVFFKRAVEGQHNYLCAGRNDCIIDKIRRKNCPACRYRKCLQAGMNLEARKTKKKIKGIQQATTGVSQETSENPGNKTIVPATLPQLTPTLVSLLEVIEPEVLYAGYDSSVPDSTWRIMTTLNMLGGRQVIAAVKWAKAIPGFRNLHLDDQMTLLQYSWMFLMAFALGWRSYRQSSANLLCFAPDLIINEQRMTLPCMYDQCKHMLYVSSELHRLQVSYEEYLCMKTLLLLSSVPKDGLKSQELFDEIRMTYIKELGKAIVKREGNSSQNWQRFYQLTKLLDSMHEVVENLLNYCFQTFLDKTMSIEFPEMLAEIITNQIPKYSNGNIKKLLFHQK

With `CNC(=S)S`, the Potency result in [1], in [2], in assay [3], in [4], in [5] and in assay [6] was “inactive” each time. Further, the Potency entry in [9], in assay [12], in assay [16], in assay [18] and in assay [20] was “inactive” throughout. Besides, the result in [7], in assay [8], in assay [10], in [11], in assay [13] and in [14] was inactive. The call in assay [15], in assay [17] and in assay [19] was inactive.

In the case of `CCOP(=O)(OCC)OCC`, the Potency entry in assay [1], in [2], in [3], in assay [4], in [5] and in assay [6] was “inactive” each time. Besides, the Potency result in assay [9], in assay [12], in assay [16], in [18] and in [20] was “inactive” throughout. The result in assay [7], in [8], in assay [10], in assay [11], in assay [13] and in assay [14] was inactive. Moreover, the call in [15], in assay [17] and in assay [19] was inactive.

For `CC(C)(C#N)N=NC(C)(C)C#N`, the Potency result in [1], in [2], in [3], in [4], in assay [5] and in [6] was “inactive” each time. The Potency entry in assay [9], in assay [12], in assay [16], in [18] and in assay [20] was “inactive” in each case. Moreover, the compound was classed as inactive in assay [7], in [8], in assay [10], in assay [11], in assay [13] and in [14]. Besides, the result in [15] and in assay [19] was inactive.

Regarding `CN(C)P(=O)(N(C)C)N(C)C`, the Potency entry in [1], in assay [2], in assay [3], in assay [4], in [5] and in assay [6] was “inactive” each time. Moreover, the Potency entry in assay [9], in [12], in assay [16] and in assay [18] was “inactive” throughout. Further, the outcome in assay [7], in [8], in assay [10], in assay [11], in assay [13] and in assay [14] was inactive. Further, the compound was called inactive in assay [15] and in assay [17].

As for `CC(C)(O)C#N`, the Potency entry in assay [1], in assay [2], in assay [3], in assay [4], in [5] and in assay [6] was “inactive” throughout. The Potency entry in [9], in assay [12], in assay [16] and in assay [18] was “inactive” throughout. In addition, the outcome in assay [7], in [8], in [10], in assay [11], in assay [13] and in [14] was inactive. The outcome in assay [15] was inactive.

With `N#CCCCCC#N`, the Potency entry in assay [1], in assay [2], in assay [3], in [4], in [5] and in [6] was “inactive” each time. Moreover, the Potency result in [9], in [12], in assay [16], in assay [18] and in [20] was “inactive” in each case. Further, the result in [7], in assay [8], in assay [10], in assay [11], in [13] and in assay [14] was inactive. For the same compound, the compound was classed as inactive in assay [15], in assay [17] and in assay [19].

`CCCCOCCOC(C)=O`: the Potency result in assay [1], in [2], in assay [3], in [4], in assay [5] and in [9] was “inactive” throughout. For the same compound, the Potency result in assay [12], in assay [16], in assay [18] and in assay [20] was “inactive” in each case. Further, the Potency in [6] was 53 µM (active). The outcome in [7], in assay [8], in assay [10], in [11], in assay [13] and in [14] was inactive. The call in assay [15], in assay [17] and in [19] was inactive.

As for `CCOS(=O)(=O)OCC`, the Potency result in assay [1], in assay [2], in assay [3], in assay [4], in [5] and in assay [6] was “inactive” throughout. The Potency result in [9], in assay [12], in [16], in assay [18] and in assay [20] was “inactive” throughout. Besides, the compound was classed as inactive in assay [7], in assay [8], in assay [10], in [11], in [13] and in assay [14]. Also, the compound was classed as inactive in assay [15], in [17] and in [19].

For `Cn1c(-c2ccccc2)cc(-c2ccccc2)[n+]1C`, the Potency result in assay [1], in [2], in assay [3], in [4], in [5] and in [6] was “inactive” throughout. Besides, the Potency result in assay [9], in assay [12], in assay [16] and in [18] was “inactive” each time. The compound was classed as inactive in assay [7], in [8], in assay [10], in [11], in assay [13] and in assay [14]. Further, the compound was called inactive in [15], in assay [17] and in assay [19].

For `ClCc1ccccn1`, the Potency result in assay [1], in [2], in assay [3], in [4], in [5] and in assay [6] was “inactive” in each case. In addition, the Potency entry in assay [9], in assay [12], in assay [16], in assay [18] and in [20] was “inactive” each time. In addition, the compound was called inactive in assay [7], in [8], in assay [10], in assay [11], in [13] and in assay [14]. For the same compound, the call in assay [15], in assay [17] and in [19] was inactive.

Turning to `CCN(CC)C(=O)C(C)Oc1cccc2ccccc12` (stereo not drawn), the Potency result in assay [1], in assay [2], in assay [3], in assay [4], in [5] and in assay [6] was “inactive” each time. Moreover, the Potency result in assay [9], in assay [12], in assay [16] and in assay [18] was “inactive” each time. In addition, the compound was classed as inactive in assay [7], in [8], in assay [10], in assay [11], in [13] and in assay [14]. The compound was classed as inactive in assay [15] and in [17].

In the case of `CC[n+]1c(-c2ccccc2)c2cc(N)ccc2c2ccc(N)cc21`, the Potency is 3.35 µM (active) and 10.6 µM (active) and 2.16 µM (active) in assay [1]; 9.44 µM (active) and inactive in assay [3]; 23.7 µM (active) and 54.2 µM (active) in assay [4]; 2.21 µM (active) in assay [6]. The Potency result in assay [2], in assay [5], in assay [9], in assay [12], in [16] and in assay [18] was “inactive” each time. Also, the call in assay [7], in assay [8], in assay [10], in assay [11], in [13] and in [14] was inactive. For the same compound, the compound was called inactive in assay [15].

Turning to `O=C(O)c1nn(Cc2ccc(Cl)cc2Cl)c2ccccc12`, the Potency entry in [1], in assay [2], in [3], in assay [4], in assay [5] and in [6] was “inactive” in each case. For the same compound, the Potency entry in assay [9], in assay [12], in assay [16] and in assay [18] was “inactive” throughout. Further, the outcome in assay [7], in assay [8], in [10], in assay [11], in [13] and in [14] was inactive. Moreover, the outcome in [15], in assay [17] and in [19] was inactive. Moreover, the Potency result in assay [20] is “inactive and 43.4 µM (active)”.
